In PubChem BioAssay (NCATS):
Records with an inconclusive call do not appear. The source made the active and inactive calls. The call rests on the fitted dose curve; in most records, active means well fitted inhibition curve with a large enough effect in the polarisation, with a control signal flat (not every such curve was filed as active); inconclusive means small, poorly fitted or top-dose-only effect, or effect the other way; inactive means flat fitted curve, though single readings scatter; the % refers to the polarisation.

The compounds below were run against Peptidyl-prolyl cis-trans isomerase NIMA-interacting 1 (Homo sapiens) (UniProt Q13526) (assay: qHTS Validation Assay to Find Inhibitors of Pin1 (AID 504536)). Conditions: Pin1 fluorescence polarization peptide binding assay; series mostly up to 57.5 µM.
Source text: NIH Molecular Libraries Probe Production Network [MLPCN]
NIH Chemical Genomics Center [NCGC]
The unique chemical properties of Pro allow for the adoption of two completely distinct amide bond conformations (cis and trans). Peptidyl-prolyl cis/trans isomerases (PPIases) are evolutionary conserved enzymes that catalyze cis/trans isomerization of peptidyl-prolyl peptide bonds. Distinct from all other PPIases such as cyclophilins and FK506-binding proteins (FKBPs), Pin1 binds a subset of phos.Ser/Thr-Pro-containing proteins using its protein-targeting WW domain and isomerizes only specific phos.Ser/Thr-Pro bonds, which cannot be effectively catalyzed by other known PPIases.
Pin1-catalyzed conformational regulation can control a spectrum of activities of many key regulators in diverse cellular processes such as cell growth, genotoxic and other stress responses, immune response, germ cell development, neuronal differentiation and survival. Pin1 has emerged as a novel molecular timer that modulates its multiple targets at various steps of a given cellular process to synergistically control the amplitude and duration of a cellular response or process. Importantly, Pin1 is tightly regulated by multiple levels and its deregulation has an important role in a growing number of pathological conditions, including cancer, Alzheimer's disease, aging, asthma and microbial infection, providing a potentially new therapeutic option.
The goal of this screen is to find small-molecule inhibitors of Pin1 using a fluorescence polarization competition assay. A HiFluor-488-labeled peptide binds to the active site of Pin1 and can be displaced by compounds. Compounds were screened as a concentration-titration series that ranged from 57 uM to 0.7 nM.
NCGC Assay Protocol Summary:
Pin1 (0.6 uM) was dispensed into black, solid 1536-well plates at 2 uL/well in 10 mM HEPES (pH 7.5), 10 mM NaCl, 0.01% Tween20, 1 mM DTT, and 1% glycerol. Then, 23 nL of compounds or DMSO were delivered to each well using a pin tool. Two uL of Pin1-1b-HiFluor488 peptide (10 mM HEPES (pH 7.5), 10 mM NaCl, 0.01% Tween20, 1 mM DTT, and 1% glycerol, 0.02 uM Pin1-1b-HiFluor488) was then dispensed, and plates were incubated at room temperature for 10 min. The plates were measured on a ViewLux plate reader for fluorescence polarization signal using a 480/20 nM nm excitation filter and 540/25 nM nm S and P emission filters with a 20 second exposure. The %Activity was determined from the corrected fluorescence polarization values. Unlabeled Pin1-1c peptide was used as a control (3.5 mM two-fold serial; 20 uM final concentration) along with a 1x (0.3 uM) and 0x (no-enzyme) Pin1 enzyme control to normalize %Activity of identified inhibitors; 0x enzyme values corresponded to 100%Activity (full inhibition), while 1x Pin1 enzyme values were used to normalize 0%Activity (no inhibition).
Concentration-response curves were fitted to the signals arising from the resulting fluorescence polarization. The concentration-effect curves were then classified based on curve quality (r2), response magnitude and degree of measured activity, and compounds were subsequently categorized based on their curve class.
Keywords: Peptidyl prolyl isomerase, Pin1, fluorescence polarization, MLSMR, MLPCN, NIH Roadmap, qHTS, NCGC

Sequence of Peptidyl-prolyl cis-trans isomerase NIMA-interacting 1 (Homo sapiens) (Q13526 whole entry, looked up): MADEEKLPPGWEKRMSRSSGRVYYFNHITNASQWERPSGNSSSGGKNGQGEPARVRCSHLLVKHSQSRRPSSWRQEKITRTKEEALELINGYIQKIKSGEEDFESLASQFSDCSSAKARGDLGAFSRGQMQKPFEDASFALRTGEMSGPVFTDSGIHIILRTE

| Compound | outcome |
| --- | --- |
| CC(C)(C(=O)O)c1ccc(C(O)CCCN2CCC(C(O)(c3ccccc3)c3ccccc3)CC2)cc1 (stereo not given) | inactive |
| CC(CN1c2ccccc2Sc2ccccc21)N(C)C (stereo not given) | inactive |
| CC(CN(C)C)CN1c2ccccc2CCc2ccccc21 (stereo not given) | inactive |
| CN(C)CCC=C1c2ccccc2CCc2ccccc21 | inactive |
| CN1CCN(C2Cc3ccccc3Sc3ccc(Cl)cc32)CC1 (stereo not given) | inactive |
| CN(C)CCCN1c2ccccc2Sc2ccc(Cl)cc21 | inactive |
| COCCOC(=O)C1=C(C)NC(C)=C(C(=O)OC/C=C/c2ccccc2)C1c1cccc([N+](=O)[O-])c1 (stereo not given) | inactive |
| CNCCC(Oc1ccc(C(F)(F)F)cc1)c1ccccc1 (stereo not given) | inactive |
| CNCCCC1c2ccccc2C=Cc2ccccc21 | inactive |
| CC1=C(/C=C/C(C)=C/C=C/C(C)=C/C(=O)O)C(C)(C)CCC1 | inactive |
| CNC(=O)Oc1ccc2c(c1)[C@]1(C)CCN(C)[C@@H]1N2C | inactive |
| NC(N)=NCCC[C@H](N)C(=O)O | inactive |
| CC(C)(C)[C@]1(O)CCN2C[C@H]3c4ccccc4CCc4cccc(c43)[C@@H]2C1 | inactive |
| CC(C)(C)c1onc(OCP(=O)(O)O)c1CC(N)C(=O)O (stereo not given) | inactive |
| NC1CCN(c2cccc(Cl)n2)CC1 | inactive |
| CC[C@H]1CN2CCc3cc(OC)c(OC)cc3[C@@H]2C[C@@H]1C[C@H]1NCCc2cc(OC)c(OC)cc21 | inactive |
| CCN(CC)CCNC(=O)c1cc(Cl)c(N)cc1OC | inactive |
| COc1ccc(Cl)cc1C(=O)NCCc1ccc(S(=O)(=O)NC(=O)NC2CCCCC2)cc1 | inactive |
| CN(C)CCOC(C)(c1ccccc1)c1ccccn1 (stereo not given) | inactive |
| CCN(CC)C(C)CN1c2ccccc2Sc2ccccc21 (stereo not given) | inactive |

| Compound | outcome |
| --- | --- |
| C[C@](N)(Cc1ccc(O)cc1)C(=O)O | inactive |
| Cc1cc(N)c2ccccc2[n+]1CCCCCCCCCC[n+]1c(C)cc(N)c2ccccc21 | inactive |
| CNCC(O)c1ccc(O)c(O)c1 (stereo not given) | inactive |
| CC(C)NC[C@H](O)c1ccc(O)c(O)c1 | inactive |
| Nc1ncnc2c1ncn2[C@@H]1O[C@H](CO)[C@@H](O)[C@H]1O | inactive |
| CN(C)CC[C@@H](c1ccc(Cl)cc1)c1ccccn1 | inactive |
| CC(C(O)c1ccc(O)cc1)N1CCC(Cc2ccccc2)CC1 (stereo not given) | inactive |
| OCc1cc(C(O)CNCCCCCCOCCCCc2ccccc2)ccc1O (stereo not given) | inactive |
| CC1=C(CC(=O)O)c2cc(F)ccc2/C1=C\c1ccc(S(C)=O)cc1 (stereo not given) | inactive |
| CC1=C(CC(=O)O)c2cc(F)ccc2/C1=C\c1ccc(S(C)(=O)=O)cc1 | inactive |
| NC(=O)c1ncn([C@@H]2O[C@H](CO)[C@@H](O)[C@H]2O)n1 | inactive |
| C[C@]12C[C@H](O)[C@H]3[C@@H](CCC4=CC(=O)CC[C@@]43C)[C@@H]1CC[C@@H]2C(=O)CO | inactive |
| CCCCCCCCCCCCCCCC(=O)NCCO | inactive |
| CC(=O)OCC(=O)[C@@]1(O)CC[C@H]2[C@@H]3CCC4=CC(=O)CC[C@]4(C)[C@H]3C(=O)C[C@@]21C | inactive |
| OCCN1CCN(CCCN2c3ccccc3Sc3ccc(Cl)cc32)CC1 | inactive |
| CSc1ccc2c(c1)N(CCC1CCCCN1C)c1ccccc1S2 (stereo not given) | inactive |
| C#CCN(C)Cc1ccccc1 | inactive |
| O=C1N=C(O)CN1/N=C/c1ccc(-c2ccc([N+](=O)[O-])cc2)o1 | inactive |
| CCCn1cnc2c1c(=O)n(CCCCC(C)=O)c(=O)n2C | inactive |
| C[C@]12CC[C@@H]3c4ccc(O)cc4CC[C@H]3[C@@H]1CCC2=O | inactive |
